Assay results from ChEMBL document CHEMBL1961873, “Compounds: GSK PKIS; Assays: Nanosyn kinase panel” (2012).

Molecular target: T1, Serine/threonine-protein kinase 4 (Homo sapiens) (UniProt Q13043);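 further: mean inhibition of MST1, part of the GSK PKIS dataset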
T1 sequence (whole entry): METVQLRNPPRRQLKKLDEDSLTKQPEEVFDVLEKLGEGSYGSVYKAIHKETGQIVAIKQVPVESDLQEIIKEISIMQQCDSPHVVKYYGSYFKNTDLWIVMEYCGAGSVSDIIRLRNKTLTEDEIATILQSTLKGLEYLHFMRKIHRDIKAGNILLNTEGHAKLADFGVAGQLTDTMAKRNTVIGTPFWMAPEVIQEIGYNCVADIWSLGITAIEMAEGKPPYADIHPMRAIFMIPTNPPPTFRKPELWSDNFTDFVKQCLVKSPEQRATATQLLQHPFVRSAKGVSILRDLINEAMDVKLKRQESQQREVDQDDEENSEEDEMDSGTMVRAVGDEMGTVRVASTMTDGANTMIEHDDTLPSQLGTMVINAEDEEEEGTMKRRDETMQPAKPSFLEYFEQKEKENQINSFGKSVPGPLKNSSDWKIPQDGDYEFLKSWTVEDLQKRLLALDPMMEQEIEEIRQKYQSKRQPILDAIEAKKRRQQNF
Conditions: at 1 µM

Q: Which inhibition does the source give for `COc1cccc(/C=N/Nc2ncnc3c2cnn3-c2cccc(OC)c2)c1` here?
A: 3.52%

Q: How did the inhibition turn out when `COc1ccc2ncn(-c3cc(O[C@H](C)c4ccccc4Cl)c(C(N)=O)s3)c2c1` was run?
A: 13%

Q: `O=C(Nc1n[nH]c2cc(-c3cc(F)ccc3F)ccc12)C1CC1` was tested. Which inhibition did it give?
A: 4.03%

Q: How did the inhibition turn out when `COc1ccc(-c2ccc3c(NC(=O)C4CC4)n[nH]c3n2)cc1` was run?
A: 4.96%

Q: Which inhibition does the source give for `Clc1ccc(CNc2nccc(-c3cnn4ncccc34)n2)cc1` here?
A: 5.84%

Q: `CN(C)CCOc1ccc(-c2cc(-c3ccc4c(c3)CCC4=NO)c(-c3ccncc3)o2)cc1` was tested. Which inhibition did it give?
A: 0.8%

Q: For `COc1cc(N2CCN(C(C)C)CC2)ccc1Nc1nc(Nc2ccc(F)cc2C(=O)NC[C@@H](O)CO)c2cc[nH]c2n1`, which inhibition is on record?
A: 6.99%

Q: Which inhibition does the source give for `Cc1ccc(C(=O)NC(C)C)cc1-c1ccc(C(=O)NCC2CC2)cc1` here?
A: -3.63%

Q: `O=C(Nc1ccc(Oc2ccc3[nH]c(NC(=O)c4ccccc4)nc3c2)cc1)Nc1cc(C(F)(F)F)ccc1F` was tested. Which inhibition did it give?
A: 10.6%

Q: For `Cc1ccc(C(=O)NC2CCC2)cc1-c1ccc(C(=O)NCC2CC2)cc1`, which inhibition is on record?
A: 1.77%

Q: Which inhibition does the source give for `O=C1Nc2ccc(I)cc2C1=Cc1cc(Br)c(O)c(Br)c1` here?
A: 17.2%

Q: For `COc1cc(C)c(N(C)C(=O)CN(C)C)cc1Nc1nc(Nc2cccc(F)c2C(N)=O)c2cc[nH]c2n1`, which inhibition is on record?
A: 4.81%

Q: Which inhibition does the source give for `NS(=O)(=O)c1ccc(N/N=C2\C(=O)Nc3ccc(-c4cnco4)cc32)cc1` here?
A: 76.8%

Q: Which inhibition does the source give for `CS(=O)(=O)CCNCc1ccc(-c2ccc3ncnc(Nc4ccc(OCc5ccccc5)c(Br)c4)c3c2)o1` here?
A: 2.76%

Q: For `COc1cccc(-n2cnc3c(N/N=C/c4ccncc4)ncnc32)c1`, which inhibition is on record?
A: 7.14%

Q: For `Cc1ccc(NC(=O)c2ccoc2)cc1-c1ccc(C(=O)NCC2CC2)cc1`, which inhibition is on record?
A: 2.08%

Q: With `COc1ccc2cc(-c3c(-c4ccncc4)nc(-c4ccc([S+](C)[O-])cc4C)n3C)ccc2c1` (stereo not drawn) as the molecule, how does the inhibition read?
A: 7.66%

Q: For `CCS(=O)(=O)c1ccc(OC)c(Nc2ncc(-c3cccc(-c4ccccc4F)c3)o2)c1`, which inhibition is on record?
A: 0.6%

Q: How did the inhibition turn out when `Fc1ccc(-c2ncn(C3CCNCC3)c2-c2ccnc(Oc3ccc(F)c(F)c3)n2)cc1` was run?
A: 7.9%

Q: Which inhibition does the source give for `COc1ccc2cc(-c3c(-c4ccncc4)nc(-c4ccc(S(C)(=O)=O)cc4C)n3C)ccc2c1` here?
A: 8.72%

Q: For `O=C1NC(=O)C(c2cccc(Cl)c2)=C1Nc1ccc(Cl)c(C(=O)O)c1`, which inhibition is on record?
A: 7.28%

Q: Which inhibition does the source give for `CN(C)c1ccc2c(c1)/C(=C/Nc1ccc(S(N)(=O)=O)cc1)C(=O)N2` here?
A: 71.7%

Q: Which inhibition does the source give for `CN(c1ccc(NC(=O)Nc2c(Cl)cccc2Cl)cc1)c1ccnc(Nc2cccc(CS(C)(=O)=O)c2)n1` here?
A: 17.4%

Q: `COc1ccc(C2=C(N3CCc4ccccc43)C(=O)NC2=O)cc1` was tested. Which inhibition did it give?
A: 7.64%

Q: For `NS(=O)(=O)c1ccc(Nc2cc(-c3ccc(O)c(F)c3)n[nH]2)cc1`, which inhibition is on record?
A: 12.6%

Q: How did the inhibition turn out when `COc1cc2ncn(-c3cc(OCCc4ccccc4)c(C(N)=O)s3)c2cc1OC` was run?
A: 13.6%

Q: How did the inhibition turn out when `CN1CCN(CCCNc2nc3ccc(Oc4ccc(NC(=O)Nc5cc(C(F)(F)F)ccc5F)cc4)cc3[nH]2)CC1` was run?
A: 3.57%

Q: How did the inhibition turn out when `CCc1ccc(Oc2nccc(-c3c(-c4ccc(F)cc4)ncn3C3CCNCC3)n2)cc1` was run?
A: 5.43%

Q: `CCS(=O)(=O)c1ccc(OC)c(Nc2ncc(-c3ccccc3Cl)o2)c1` was tested. Which inhibition did it give?
A: 5.89%

Q: How did the inhibition turn out when `c1ccc(-c2n[nH]cc2-c2ccnc(-c3ccc(OCCN4CCOCC4)cc3)c2)nc1` was run?
A: 2.13%

Q: `COc1cc(Nc2ncc3c(C)nc(-c4cccc(Oc5ccccc5)c4)n3n2)cc(OC)c1OC` was tested. Which inhibition did it give?
A: 6.48%

Q: `CNC(=O)c1cncc(/C=C/c2c(C)cccc2C)c1` was tested. Which inhibition did it give?
A: 3.51%

Q: Which inhibition does the source give for `COc1cc(Nc2ncc3c(C)nc(-c4cccc(C(F)(F)F)c4)n3n2)cc(OC)c1OC` here?
A: 17.8%

Q: With `CCN(CC)Cc1ccc(Nc2nccc(-c3cnn4ncccc34)n2)cc1` as the molecule, how does the inhibition read?
A: 15.9%

Molecular target: T2, Serine/threonine-protein kinase 3 (Homo sapiens) (UniProt Q13188);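 further: reported value is the mean percent inhibition of MST2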
T2 sequence (whole entry): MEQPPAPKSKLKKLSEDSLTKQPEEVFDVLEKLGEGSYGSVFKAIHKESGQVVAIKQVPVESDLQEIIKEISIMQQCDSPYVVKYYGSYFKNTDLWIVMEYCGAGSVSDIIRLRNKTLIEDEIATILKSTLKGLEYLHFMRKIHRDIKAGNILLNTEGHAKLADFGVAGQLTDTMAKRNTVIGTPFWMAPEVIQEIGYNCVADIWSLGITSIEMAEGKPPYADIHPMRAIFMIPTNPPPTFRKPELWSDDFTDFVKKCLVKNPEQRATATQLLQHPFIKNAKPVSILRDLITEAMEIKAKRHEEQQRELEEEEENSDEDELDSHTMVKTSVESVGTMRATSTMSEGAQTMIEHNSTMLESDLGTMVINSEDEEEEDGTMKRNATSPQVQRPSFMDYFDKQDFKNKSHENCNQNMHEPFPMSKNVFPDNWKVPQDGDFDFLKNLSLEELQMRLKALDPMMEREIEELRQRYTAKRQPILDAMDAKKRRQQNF
Conditions: at 0.1 µM

Q: With `COc1cccc(/C=N/Nc2ncnc3c2cnn3-c2cccc(OC)c2)c1` as the molecule, how does the inhibition read?
A: 3.29%

Q: How did the inhibition turn out when `COc1ccc2ncn(-c3cc(O[C@H](C)c4ccccc4Cl)c(C(N)=O)s3)c2c1` was run?
A: 6.32%

Q: With `O=C(Nc1n[nH]c2cc(-c3cc(F)ccc3F)ccc12)C1CC1` as the molecule, how does the inhibition read?
A: 2.46%

Q: `COc1ccc(-c2ccc3c(NC(=O)C4CC4)n[nH]c3n2)cc1` was tested. Which inhibition did it give?
A: 2.09%

Q: Which inhibition does the source give for `Clc1ccc(CNc2nccc(-c3cnn4ncccc34)n2)cc1` here?
A: 2.53%

Q: `CN(C)CCOc1ccc(-c2cc(-c3ccc4c(c3)CCC4=NO)c(-c3ccncc3)o2)cc1` was tested. Which inhibition did it give?
A: -1.52%

Q: `COc1cc(N2CCN(C(C)C)CC2)ccc1Nc1nc(Nc2ccc(F)cc2C(=O)NC[C@@H](O)CO)c2cc[nH]c2n1` was tested. Which inhibition did it give?
A: 6.36%

Q: How did the inhibition turn out when `Cc1ccc(C(=O)NC(C)C)cc1-c1ccc(C(=O)NCC2CC2)cc1` was run?
A: -4.19%

Q: With `O=C(Nc1ccc(Oc2ccc3[nH]c(NC(=O)c4ccccc4)nc3c2)cc1)Nc1cc(C(F)(F)F)ccc1F` as the molecule, how does the inhibition read?
A: 5.74%

Q: For `Cc1ccc(C(=O)NC2CCC2)cc1-c1ccc(C(=O)NCC2CC2)cc1`, which inhibition is on record?
A: 1.04%

Q: With `O=C1Nc2ccc(I)cc2C1=Cc1cc(Br)c(O)c(Br)c1` as the molecule, how does the inhibition read?
A: 3.5%

Q: With `COc1cc(C)c(N(C)C(=O)CN(C)C)cc1Nc1nc(Nc2cccc(F)c2C(N)=O)c2cc[nH]c2n1` as the molecule, how does the inhibition read?
A: 5.2%

Q: Which inhibition does the source give for `NS(=O)(=O)c1ccc(N/N=C2\C(=O)Nc3ccc(-c4cnco4)cc32)cc1` here?
A: 33.4%

Q: `CS(=O)(=O)CCNCc1ccc(-c2ccc3ncnc(Nc4ccc(OCc5ccccc5)c(Br)c4)c3c2)o1` was tested. Which inhibition did it give?
A: 4.32%

Q: With `COc1cccc(-n2cnc3c(N/N=C/c4ccncc4)ncnc32)c1` as the molecule, how does the inhibition read?
A: 4.46%

Q: For `Cc1ccc(NC(=O)c2ccoc2)cc1-c1ccc(C(=O)NCC2CC2)cc1`, which inhibition is on record?
A: 4.78%

Q: Which inhibition does the source give for `COc1ccc2cc(-c3c(-c4ccncc4)nc(-c4ccc([S+](C)[O-])cc4C)n3C)ccc2c1` (stereo not drawn) here?
A: -0.9%

Q: With `CCS(=O)(=O)c1ccc(OC)c(Nc2ncc(-c3cccc(-c4ccccc4F)c3)o2)c1` as the molecule, how does the inhibition read?
A: 0.7%

Q: With `Fc1ccc(-c2ncn(C3CCNCC3)c2-c2ccnc(Oc3ccc(F)c(F)c3)n2)cc1` as the molecule, how does the inhibition read?
A: 10.2%

Q: For `COc1ccc2cc(-c3c(-c4ccncc4)nc(-c4ccc(S(C)(=O)=O)cc4C)n3C)ccc2c1`, which inhibition is on record?
A: 4.72%

Q: `O=C1NC(=O)C(c2cccc(Cl)c2)=C1Nc1ccc(Cl)c(C(=O)O)c1` was tested. Which inhibition did it give?
A: 6.05%

Q: `CN(C)c1ccc2c(c1)/C(=C/Nc1ccc(S(N)(=O)=O)cc1)C(=O)N2` was tested. Which inhibition did it give?
A: 32.3%

Q: For `CN(c1ccc(NC(=O)Nc2c(Cl)cccc2Cl)cc1)c1ccnc(Nc2cccc(CS(C)(=O)=O)c2)n1`, which inhibition is on record?
A: 8.37%

Q: With `COc1ccc(C2=C(N3CCc4ccccc43)C(=O)NC2=O)cc1` as the molecule, how does the inhibition read?
A: 6.94%

Q: With `NS(=O)(=O)c1ccc(Nc2cc(-c3ccc(O)c(F)c3)n[nH]2)cc1` as the molecule, how does the inhibition read?
A: -1.84%

Q: For `COc1cc2ncn(-c3cc(OCCc4ccccc4)c(C(N)=O)s3)c2cc1OC`, which inhibition is on record?
A: 2.95%

Q: With `CN1CCN(CCCNc2nc3ccc(Oc4ccc(NC(=O)Nc5cc(C(F)(F)F)ccc5F)cc4)cc3[nH]2)CC1` as the molecule, how does the inhibition read?
A: 2.61%

Q: `CCc1ccc(Oc2nccc(-c3c(-c4ccc(F)cc4)ncn3C3CCNCC3)n2)cc1` was tested. Which inhibition did it give?
A: 5.44%

Q: Which inhibition does the source give for `CCS(=O)(=O)c1ccc(OC)c(Nc2ncc(-c3ccccc3Cl)o2)c1` here?
A: 1.11%

Q: How did the inhibition turn out when `c1ccc(-c2n[nH]cc2-c2ccnc(-c3ccc(OCCN4CCOCC4)cc3)c2)nc1` was run?
A: 2.06%

Q: For `COc1cc(Nc2ncc3c(C)nc(-c4cccc(Oc5ccccc5)c4)n3n2)cc(OC)c1OC`, which inhibition is on record?
A: 5.14%

Q: Which inhibition does the source give for `CNC(=O)c1cncc(/C=C/c2c(C)cccc2C)c1` here?
A: 2.27%

Q: How did the inhibition turn out when `COc1cc(Nc2ncc3c(C)nc(-c4cccc(C(F)(F)F)c4)n3n2)cc(OC)c1OC` was run?
A: 6.69%

Q: With `CCN(CC)Cc1ccc(Nc2nccc(-c3cnn4ncccc34)n2)cc1` as the molecule, how does the inhibition read?
A: 5.43%
